SMILES strings stand for the structures. In all, about 300,000 compounds went through this assay and about 37,000 (12%) were called active. The entries come from a sample that favours actives as a whole. A number with no mark means an inactive call. Cut-off read from the data, not from the text of the source: active = max response mostly above about 13% (no sharp cut-off); inactive = mostly below about 14%.

The assay is described as follows: Cycloheximide Counterscreen for Small Molecule Inhibitors of Shiga Toxin. Note: read at 38.3 µM for the half of the compounds with a filed dose; 0% is about no effect. The conditions noted are these: cell reporter, cycloheximide protein synthesis inhibition counterscreen; hits give high values.
With `Cc1ccc(/C=C2\CCn3c2nc2cc(C(=O)O)ccc2c3=O)c(C)c1`, the max response is 8.18%.

As for `COc1cccc(/C=N/Nc2ccc(Cl)nn2)c1`, the max response was 25.6% (active).

As for `Fc1ccc(-c2ccc(-c3nn4c(-c5ccco5)nnc4s3)o2)cc1`, the max response was 12.8% (active).

As for `CC(=O)Nc1cccc(NC(=O)c2ccc3c(c2)CCN3S(C)(=O)=O)c1`, the max response is 2.48%.

For the compound `CCCc1c(C)nc2c(Br)cccc2c1Cl`, the max response is -2.12%.

With `COc1cccc(C(=O)Nc2ccc(NC(=O)c3ccco3)cn2)c1`, the max response is 55.5% (active).

`CC(C)CN(CC(C)C)CC(O)CN(c1ccccc1)S(=O)(=O)c1ccccc1[N+](=O)[O-]` (stereo not given): the max response is 3.27%.

Consider `O=Cc1ccc(Oc2cccc(C(F)(F)F)c2)nc1`, for which the max response was 15%.

For the compound `O=C(NCc1ccco1)c1ccc([N+](=O)[O-])cc1Cl`, the max response is -2.66%.

As for `O=C(O)c1ccccc1C(=O)Nc1ccccc1[N+](=O)[O-]`, the max response is 0.991%.

Take `CSc1ncc(C(=O)Nc2ccc(C)cc2C)c(C)n1`: the max response is 2.97%.

Take `CC(=O)CC(c1ccccc1)C1C(=O)Oc2ccccc2C1=O` (stereo not given): the max response is -3.15%.

On to `CCOCCOC(=O)C(C)Oc1ccc(Oc2ncc(C(F)(F)F)cc2Cl)cc1` (stereo not given), for which the max response was 0.288%.

As for `CCCOc1ccccc1-c1nc(SCCC(=O)O)n[nH]1`, the max response was -3.17%.

On to `O=C(Nc1cccc(C(F)(F)F)c1)c1ccc(N2CCNCC2)c([N+](=O)[O-])c1`, for which the max response was 0.923%.

Turning to `O=C(Cn1nc(C(F)(F)F)c2c1CCC2)NCc1ccc(F)cc1`, the max response is 0.318%.

`CCCCNS(=O)(=O)c1ccc2nc(SCC(=O)Nc3cc(C)cc(C)c3)[nH]c2c1`: the max response is -6.32%.

Take `CC(NC(=O)Nc1ccccc1)c1ccccc1` (stereo not given): the max response was 14.1%.

Regarding `O=C(O)c1cc(S(=O)(=O)NC2CCCc3ccccc32)ccc1O` (stereo not given), the max response was 1.09%.

Take `C/C(=N\NC(=O)CNc1cccc2ccccc12)c1ccc(Br)s1`: the max response is -2.1%.

For `COc1ccc(C(=O)Nc2ccc(F)cc2F)cc1`, the max response is 28.7%.

Regarding `C/C(N)=C(/C#N)C(=O)COC(=O)c1cc(-c2ccccc2)nc2ccc(Br)cc12`, the max response was -2.32%.

For `CCc1nc(SCC(=O)Nc2ccccc2OC)n[nH]1`, the max response was -2%.

`N#Cc1ccccc1NC(=O)COc1c(Br)cc(Br)c2cccnc12`: the max response was -3.08%.

Consider `O=C(c1ccc(S(=O)(=O)N2CCOCC2)cc1)N1CCN(c2ccccc2)CC1`, for which the max response was -2.23%.

With `COC(=O)C1=C(Nc2ccc(C)cc2)C=C(C)C(C(=O)OC)C1c1ccc(F)cc1` (stereo not given), the max response was 10.3%.

For the compound `O=C1Nc2ccccc2/C1=C/c1ccnc2ccccc12`, the max response is -4.29%.

Take `COc1c(O)c2c(=O)cc(OC)c3c4c(OC)cc(=O)c5c(O)c(OC)c6c(c(c1C[C@@](C)(O)[C@H]6C(C)=O)c23)c54`: the max response is 2.19%.

Turning to `COc1ccc(S(=O)(=O)N2CCC(C(=O)NCc3ccco3)CC2)cc1C`, the max response was -1.76%.

As for `Cc1cc(NC(=O)CSCc2ccccc2C)no1`, the max response is 12.4%.

Consider `Cc1ccc(CN2C(=O)N/C(=C/c3cc(C)n(-c4ccccn4)c3C)C2=O)cc1`, for which the max response is 33.6% (active).

`CC(/C=C/c1ccco1)=N/NC(=O)C1COc2ccccc2O1` (stereo not given): the max response was 7.66%.

As to `Cc1ccccc1C(=O)NC(=S)Nc1ccc(N2CCN(C(=O)c3ccccc3)CC2)cc1`, the max response is -3.14%.

As for `COC(=O)CSc1nnc(-c2cccnc2)o1`, the max response was 12.2%.

Take `Cc1ccccc1C(=O)Nc1ccccc1Sc1ccccc1`: the max response was -2.65%.

As to `COc1ccc(-c2ccc(C3C4C=CCCC4(C)C(=O)N3Cc3ccccc3)c(F)c2)cc1OC` (stereo not given), the max response was 12.4%.

As for `O=C(NCc1ccccn1)c1cnc2sccn2c1=O`, the max response is -2.63%.

As to `CNC(=O)CSc1nnc(CCc2ccccc2)n1-c1ccccc1`, the max response is 1.1%.

Consider `COCC(=O)N1CCc2ccc(NC(=O)c3ccccc3Cl)cc2C1`, for which the max response is -1.85%.

Consider `CC(C)C[C@@H](CO)N1CCN(Cc2ccc(O)cc2)CCC1=O`, for which the max response was -1.97%.

Consider `Cc1ccccc1N1CC(c2nc3ccccc3[nH]2)CC1=O` (stereo not given), for which the max response was -2.15%.

As for `CN1OC(COC(=O)c2ccc(Cl)cc2)CC1c1ccccc1` (stereo not given), the max response was 66.4% (active).

With `COc1ccc(C(CC(=O)c2ccccc2)S(=O)(=O)c2ccccc2)cc1` (stereo not given), the max response was 30% (active).

Take `O=C(O)c1ccc(NC(=O)c2cn(-c3ccccc3)nc2-c2ccc(Cl)cc2)cc1`: the max response was 10.4%.

Consider `N#C/C(=C/c1ccc(-c2ccccc2[N+](=O)[O-])o1)C(=O)NCCN1CCCCC1`, for which the max response is 2.31%.

Regarding `CCCCn1c(N)c(N(CCOC)C(=O)c2oc3ccc(OC)cc3c2C)c(=O)[nH]c1=O`, the max response is -2.73%.

For the compound `CC(C)(C)NC(=O)NCc1ccco1`, the max response is -1.96%.

Turning to `Cc1cc(CNC(=O)C2CCC(=O)N(CCc3ccc(Cl)cc3)C2)no1` (stereo not given), the max response is 0.258%.

With `Cc1cccn2cc(-c3cccc(S(=O)(=O)N4CCCCC4)c3)nc12`, the max response is 15.4% (active).

In the case of `CSc1ccccc1NC(=O)c1cc(Cl)sc1Cl`, the max response is 2.39%.

In the case of `O=C(NCc1ccccn1)C1CCN(S(=O)(=O)c2ccc(Br)cc2)CC1`, the max response is 5.38%.

Turning to `N/C(=N\OC(=O)COc1ccc([N+](=O)[O-])cc1)c1ccc(Br)cc1`, the max response was 6.76%.

Turning to `C/C(CC(=O)Nc1ccc(N(C)C)cc1)=N\NC(=O)c1ccccc1F`, the max response was 38.4% (active).

In the case of `COc1ccc(-c2csc(Nc3ccc(O)cc3)n2)cc1`, the max response is 58.3% (active).

Turning to `C=CCn1c(SCC(=O)Nc2nc3ccccc3s2)nnc1-c1ccccc1O`, the max response was 6.55%.

On to `C/C(=N\Nc1cccc(C(=O)O)c1)c1ccc2c(c1)Nc1ccccc1S2`, for which the max response was 31.5% (active).

On to `Cc1oc2cc(Br)c(O)c(Br)c2c1C(=O)c1ccccc1`, for which the max response is 13.7%.

On to `Cc1cc(-c2nnc(CCC(=O)NC(c3ccccc3)c3ccccc3)o2)no1`, for which the max response was 25.2% (active).

Consider `COc1ccc(-n2nnnc2SCC(=O)NCc2cccs2)cc1`, for which the max response is -3.1%.

In the case of `CCOc1ccccc1N1C(=O)CC(Sc2nccc(C)n2)C1=O` (stereo not given), the max response was 0.743%.

For `c1ccc2c(c1)CSc1sccc1C2=C1CCNCC1`, the max response was -3.55%.

As to `COc1cccc(OCCOc2cccc(/C=N/n3cnnc3)c2)c1`, the max response was 42.6% (active).

In the case of `O=C(CSCC(=O)Nc1cccc([N+](=O)[O-])c1)Nc1ccccc1`, the max response was 7.14%.

As to `CN(C)/N=C/c1cc(Cl)cc([N+](=O)[O-])c1O`, the max response is -1.13%.

`CCc1ccc(NC(=O)N[C@H](C(=O)O)C(C)CC)cc1` (stereo not given in full): the max response was 9.38%.

In the case of `O=C(CSc1ccccc1)Nc1ccc(C(=O)Nc2cccc(O)c2)cc1`, the max response was 32.4% (active).

Turning to `O=C(NCCN1CCOCC1)c1c(F)c(F)c(F)c(F)c1F`, the max response is -3.15%.

In the case of `COc1ccc(NS(=O)(=O)c2ccc(NC(=O)c3ccc(N(C)S(C)(=O)=O)cc3)cc2)cc1`, the max response was -6.86%.

On to `O=C(Cn1cnc2ccccc2c1=O)Nc1cccc(S(=O)(=O)N2CCCCC2)c1`, for which the max response is 7.05%.

For `NC(=O)c1cc2ccccc2o/c1=N/NC(=O)c1cccc(F)c1`, the max response is 8.31%.

As to `Nc1cccc(-c2cc(-c3ccccc3)nc(-c3cccc(N)c3)n2)c1`, the max response is -5.19%.

Turning to `Nc1ccc(Nc2ccccc2)cc1`, the max response is -1.73%.

For the compound `CCOC(=O)c1cnc(SCC(=O)Nc2cccc(OC)c2)nc1N`, the max response was -6%.

With `COc1ccc(CCNC(=O)CS(=O)(=O)Cc2nc(-c3ccc(C)cc3)oc2C)cc1OC`, the max response is -4.16%.

For the compound `CCN1/C(=C/c2ccc3ccc(C)cc3[n+]2CC)Sc2ccccc21`, the max response is 11.9% (active).

As for `C/C(=N\NC(=O)C1(C)CC1(Br)Br)c1ccc(C)cc1C` (stereo not given), the max response was 12.6%.

Regarding `Cn1sc(=O)c2cc(S(=O)(=O)NC3CC3)ccc21`, the max response is -2.97%.

Regarding `CCOc1ccc(C(C(=O)NC2CCCC2)N(C(=O)c2snc(C(N)=O)c2N)C2CCCC2)cc1` (stereo not given), the max response was -3%.

With `CC(c1nnc(SCC(=O)Nc2sccc2C#N)n1-c1ccc(Cl)cc1)N(C)C` (stereo not given), the max response was -5.17%.

With `CCN(C(=O)COc1cccnc1[N+](=O)[O-])C1CCS(=O)(=O)C1` (stereo not given), the max response was -3%.

On to `CCCOc1ccc(Cc2c(O)nc(N)[nH]c2=O)cc1C`, for which the max response was -2.37%.

Regarding `CCOC(=O)C1(Cc2ccccc2C(F)(F)F)CCN(C(=O)c2cc(C)n(C)n2)CC1`, the max response was 31.4% (active).

With `O=C(CN1CCN(C(=O)C2CCCO2)CC1)Nc1c(Cl)cccc1Cl` (stereo not given), the max response was -1.69%.

For the compound `O=C(NNC1CC(=O)N(c2cccc(Cl)c2)C1=O)c1cccnc1` (stereo not given), the max response is 0.896%.

Regarding `COc1ccc(-c2ccc(OC)c(C3C4C=CCC(C)C4C(=O)N3Cc3ccccc3)c2)cc1C` (stereo not given), the max response was 28.8%.

In the case of `CC1(C(=O)NCCc2c[nH]c3ccccc23)C=CC2(CCCCC2)N1C(=O)c1ccccc1` (stereo not given), the max response was 17.5%.

In the case of `CNC(=O)c1nnc(Cc2ccc(Cl)cc2)o1`, the max response is 11.5%.

On to `CC(C)=N/N=C1/NC(=O)C(Cc2ccccc2)S1` (stereo not given), for which the max response was -3.98%.

For the compound `COC(=O)c1ccc(-n2cnc3ccccc32)nc1`, the max response was 24.9% (active).

With `CCC(C)N(C)C1CCN(C(=S)Nc2ccc(OC)cc2)CC1` (stereo not given), the max response was 2.11%.

Values taken from PubChem BioAssay AID2314 (National Center for Advancing Translational Sciences (NCATS), 2010).
